IL1B secr inh: blocks inflammasome-driven IL-1 beta release; THP-1 LPS/ATP IL-1B secretion, AlphaLISA, 16 h; hits give low values; activity change, % at 57.5 µM; 4.7% of 360,000 active; AID 743279; in the data active = activity change below about -50%; inconclusive = mostly about -30% to -49%
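THP-1 cells pretreated 1 hr with compounds (up to 57.5 uM final), then stimulated with LPS (250 ng/mL final) plus ATP (1.25 mM final); secreted IL-1B measured by AlphaLISA after 16 hr, decreased signal indicating inhibition.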
D3 antag: antagonists of human D3 dopamine receptor. P35462. D3R cells, DiscoveRx beta-arrestin luminescence, antagonist mode; hits give low values. max response, negative = inhibition, %. 2.5% of 360,000 active; in the data active = max response below about -50%; inconclusive = no clear call, values can overlap the other calls
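Cells expressing the human receptor were seeded at 1500 cells/well, incubated overnight at 37 degrees C in 5% CO2, then exposed to library compounds with dopamine controls for 90 minutes at 37 degrees C before luminescent detection.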
DT40 TDP1 CPT: growth inhibition of DT40 Tdp1-/-;hTDP1 cells with camptothecin (screen for TDP1 inhibitors) | 12% of 420,000 active | Potency, µM (series often up to 46.2 µM), usual class: inhibitors | chicken DT40 Tdp1-/-;hTDP1 cells + 20 nM CPT, ATP luminescence, 48 h | AID 686979; also: nearly all actives have a fitted effect of over 55% in size
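Chicken DT40 Tdp1-/- cells complemented with human TDP1, 400 cells/well, exposed to compounds plus 20 nM camptothecin for at least 48 h at 37 C; viability read as ATP content by CellTiter-Glo luminescence.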
DT40 TDP1 no CPT: qHTS for Inhibitors of human tyrosyl-DNA phosphodiesterase 1 (TDP1): qHTS in cells in absence of CPT; DT40 Tdp1-/- hTDP1 cells, no CPT, ATP luminescence, 48 h; Potency, µM (series often up to 46.2 µM), hits mostly inhibitors; 15% of 420,000 active; also: nearly all actives have a fitted effect of over 55% in size
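Luminescent ATP content (CellTiter-Glo) served as the growth readout. Knockout chicken DT40 cells expressing human TDP1 were exposed to compounds without camptothecin for a minimum 48 hr at 37 °C.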
D3 ag: agonists of human D3 dopamine receptor | D3R DiscoveRx beta-arrestin cells, luminescence, 90 min | max activation, % | 0.58% of 410,000 active; in the data active = max activation above about 30%
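Cells at 1500/well, incubated overnight, then treated with pinned compounds (dopamine as control) for 90 min at 37 degrees C. DiscoveRx reagent added for 30 - 60 minutes at room temperature; luminescence read.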
ClpP mod: qHTS Assay for Activators of ClpP | Potency, µM (highest dose often 57.5 µM) | 1.9% of 340,000 active | purified B. subtilis ClpP, FRET peptide cleavage, 20 min | ATP-dependent Clp protease proteolytic subunit (Bacillus subtilis (strain 168)), P80244; active = well fitted falling curve with a large enough effect; inconclusive = small, poorly fitted or top-dose-only effect; inactive = no such curve, though single readings can be large or run the other way; also: the source files actives as falling curves though it sought activators and does not explain the sign; nearly all actives have a fitted effect of over 65% in size
Target sequence (P80244 whole entry, looked up): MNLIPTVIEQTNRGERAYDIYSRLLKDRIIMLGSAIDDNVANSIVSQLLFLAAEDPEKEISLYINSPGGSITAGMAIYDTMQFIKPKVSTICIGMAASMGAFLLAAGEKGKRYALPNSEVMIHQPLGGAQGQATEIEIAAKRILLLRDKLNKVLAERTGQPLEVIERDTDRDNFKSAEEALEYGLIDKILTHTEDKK
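Buffer: 100 mM Tris/HCl pH8, 100 mM KCl, 0.05% low protease BSA, 2.5% glycerol, 0.01% Tween-20. ClpP 10 microg/mL final; 20 min RT; delta FRET normalized to ADEP and DMSO controls.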
Hits are given with their value; n = inactive; u = inconclusive; x = no result given; [ ] = dose if it differs, or a comment. Sampled rows, rich in hits. Any-hit rate of the full collection: about 21%. Unless noted, calls follow the shape of the dose curve; as a rule, active = well fitted inhibition curve with a large enough effect; inconclusive = small, poorly fitted or top-dose-only effect; inactive = flat fitted curve, though single readings scatter.

SMILES	IL1B secr inh	D3 antag	DT40 TDP1 CPT	DT40 TDP1 no CPT	D3 ag	ClpP mod
CCOc1ccc(NC(=S)Nc2ccc3nsnc3c2)cc1	n	n	5.8µM	8.2µM	n	n
N#C/C(=C\c1ccc(C(=O)O)cc1)c1ccccn1	n	n	n	n	n	x
CC(C)(C)SCCNC(=O)CN(c1ccccc1)S(=O)(=O)c1ccc(F)cc1	n	n	n	n	n	x
CCc1cc(C(=O)NNC(=S)Nc2cc(C)ccc2C)cs1	n	n	n	u	n	n
Cc1cccc2c(N3CCCC3)nc(CNS(=O)(=O)c3ccc4ccccc4c3)nc12	x	x	n[9.04 µM]	u	x	x
COc1ccc2c(c1)CC/C(=C\c1ccc(OC)c(Cn3cccn3)c1)C2=O	-52	n	18µM	26µM	n	n
COc1ccccc1CCC(=O)Nc1ccc2c(c1)c(=O)n(C)n2Cc1ccc(F)cc1	n	u	4.6µM	5.2µM	n	n
COc1ccccc1N1CCN(C(=O)Cn2c(=O)n3nc(-c4cccc(C)c4)nc3c3ccccc32)CC1	x	x	u	u	n	n
COc1ccc(OC)c(-c2csc(NC(=O)CN3C(=O)C4CCCCC4C3=O)n2)c1 (configuration not stated)	-56	n	n	n	n	n
O=C(CN1CCc2ccccc2C1)Nc1ccccc1C(=O)NC1CC1	n	n	n	n	n	n
Cc1ccc(Cn2c(CNC(=O)Cc3cccc([N+](=O)[O-])c3)nc3cccnc32)cc1	x	x	u	u	n	n
Cn1nc(C(=O)NNC(=O)c2ccccc2Br)c2ccccc2c1=O	n	n	n	n	n	n
COc1ccc(C2C(=O)N(C3CCCCCC3)CC(=O)N2CCC2=CCCCC2)cc1 (configuration not stated)	x	x	23.1µM	14.6µM	n	n
O=C(CSc1nnc(-c2ccc(Cl)cc2)n1Cc1ccco1)Nc1ccc2c(c1)OCCO2	u	n	u	u	n	n
Cc1cc(O)c(Oc2cc(C)cc(O)c2O)c(O)c1	n	n	4.6µM	5.2µM	n	n
CN(C)/C=C1/C=C(c2ccccc2)OC1=O	-53	n	u	u	n	n
Cc1cccc(CNC(=O)C(C)n2nc(C)c3c(C)n(-c4ccccc4)nc3c2=O)c1 (configuration not stated)	n	n	n	n	n	n
C=CCOc1cccc(/C=C/c2nc3ccccc3c(=O)[nH]2)c1	n	n	u	n	n	n
CCN1C(=O)[C@H]2[C@@H](c3ccc(C(F)(F)F)cc3)N[C@]3(CCCN(Cc4ccc(OC)cc4)C3=O)[C@H]2C1=O	n	n	20.6µM	10.3µM	n	n
COC(=O)c1c(NC(=O)c2nc3ccccc3s2)sc2c1CCN(C(C)=O)C2	u	n	7.3µM	6.5µM	n	n
N[C@@H](CCC(=O)N[C@@H](CS)C(=O)NCC(=O)O)C(=O)O	x	x	u	n	n	x
CCc1ccc(NC(=O)c2cnn(-c3c(C)cccc3C)c2C2CCNCC2)cc1	x	x	u	23.1µM	n	n
COc1cc(N(C)C)c(OC)cc1/C=C/c1ccnc2ccccc12	x	x	10µM	10µM	x	n
CCOc1ccc(S(=O)(=O)N2CCCC(C(=O)NCc3cccnc3)C2)cc1C (configuration not stated)	n	n	u	25.9µM	n	x
Cc1ccc(Cl)cc1N1CCN(c2ncnc3onc(C)c23)CC1	x	x	6.5µM	5.8µM	n	n
CC1(C)CC2CC(C)(CN2S(=O)(=O)c2ccc(F)cc2F)C1 (configuration not stated)	n	n	u	5.8µM	n	n
Cc1nc(Nc2cccc(Cl)c2)c2oc3ccccc3c2n1	-72	n	16µM	21µM	n	n
O=C(NCC1(c2ccccc2)CCCC1)c1ccc(Br)cc1	n	n	u	u	n	n
COc1cc(CC(=O)Nc2ccc(Cl)c(C(F)(F)F)c2)cc(OC)c1OC	n	n	u	u	n	n
